The results in this text go back to ChEMBL document CHEMBL1157539, “Thousands of chemical starting points for antimalarial lead identification” (Nature, 2010).

This assay has as its system Plasmodium falciparum. Kind of assay: GSK_TCMDC: Inhibition of Plasmodium falciparum 3D7 in whole red blood cells, using parasite LDH activity as an index of growth. Test compounds present at 2uM. The assay is classed as functional.
For orientation: Inhibition means the percentage by which the read-out fell short of the control. The low end stands for a response near the control, the high end for a response far below the control. The compound `CC(=O)N/N=C/[C@H](CCc1ccccc1)NC(=O)[C@H](CC(C)C)NC(=O)c1ccc(F)cc1` yielded an Inhibition of 95%.
To `CN1CCN(CC(O)CNC(=O)Nc2ccc(Br)cc2)CC1.O=C(O)C(F)(F)F` (stereo unspecified) belongs 100%; to `CCN1CCN(CCCNc2c3ccccc3nc3ccccc23)CC1.Cl`, 100%; to `O=C(CSc1nnc(-c2ccccc2Br)[nH]1)c1c[nH]c2ccccc12`, 100%.
With `O=C(NCCCCCN1CCC(c2c[nH]c3ccccc23)CC1)Nc1ccc(I)c(Cl)c1`, the Inhibition is 99%.
To `Cc1cccc2[nH]c(-c3cc(-c4cn[nH]c4)cnc3N)nc12` belongs 100%.
To `COc1ccccc1C1CN(Cc2coc3ccccc3c2=O)Cc2ccccc2O1` (stereo unspecified) belongs 87%; to `CC(C)N1CCC(N(Cc2ccc(-c3ccc(C(F)(F)F)cc3)cc2)C(=O)Cn2c(SCc3cccc(F)c3F)cc(=O)c3c2CCC3)CC1.O=C(O)C(O)C(O)C(=O)O`, 88%.
To `CC(C)CN(c1nc(C(=O)NNC(=O)[C@H](CC2CC2)NC(=O)c2cc3cc(OCCN(C)C)ccc3o2)cs1)C1CC1` belongs 87%; to `O=C(O)C(F)(F)F.O=S(=O)(NCCN1CCCC1)c1cccc(-c2cccc(CNCc3ccccc3)c2)c1`, 97%; to `COc1ccc(CCn2c(=N)c(C(=O)NCc3ccc(C)cc3)cc3c(=O)n4ccccc4nc32)cc1`, 97%.
Compound `COc1cc(Cc2cnc(N)nc2N)cc(OCCCCC2NC(=O)NC2=O)c1OC` (stereo unspecified) gave an Inhibition of 94%.
Under `CN1CCCC(COc2cc3c(cc2Br)CCN3C(=O)Nc2ccc(-c3ccncc3)c(Cl)c2)C1` (stereo unspecified) stands 100%; under `O=[N+]([O-])c1cccc(NC(=S)N2CCCN(Cc3ccc(C(F)(F)F)cc3)CC2)c1`, 90%.
To `CCCNCc1ccc(-c2ccc(CN(CCOC)C(=O)c3cnc(C)cn3)cc2)nc1.O=C(O)C(F)(F)F` belongs 81%.
Turning to `COc1ccc2nccc(NC(=O)N3CCC(NCc4cc5c(F)ccc(F)c5[nH]4)CC3)c2n1.O=C(O)C(=O)O`, the Inhibition was found to be 99%.
For `COc1cccc(Nc2nc(Nc3cccc(C#N)c3)cc(C(F)(F)F)n2)c1`, the Inhibition was determined as 99%.
To `CN1CCN(c2ccnc3ccc(NC(=O)Nc4ccc5c(c4)CCC5=O)cc23)CC1` belongs 100%; to `CCOC(=O)C1=C(C)NC2=C(C(=O)CC(C)(C)C2)C1c1ccc(Cl)cc1` (stereo unspecified), 96%; to `O=C(/C=C/c1ccc(Cl)c(Cl)c1)NCCCCCN1CCC(NC(=O)c2cccc(Cl)c2)CC1`, 98%.
The compound `CC(C)[C@H](NCC(=O)c1ccccc1)C(=O)O.Cl` showed an Inhibition of 99%.
As to `CCN(CC)CCN(Cc1ccc(-c2ccc(Cl)cc2)cc1)C(=O)Cn1cc(CN(C)C)c(=O)nc1SCc1ccc(F)cc1`, the Inhibition came to 99%.
Turning to `Cc1ccc(C2CC(c3cccs3)=NN2C(=O)c2ccc(Br)o2)cc1` (stereo unspecified), the Inhibition is recorded as 99%.
Under `CCC(C)(C)c1ccc(Oc2ccc(NC(=O)Nc3ccc(Cl)c(Cl)c3)cc2)cc1` stands 98%; under `Cc1ccc(Nc2nc(C)cc(N3CCN(CCc4ccccc4)CC3)n2)cc1`, 93%; under `O=C(NC1CCN(c2ccnc(Nc3ccc(F)cc3)n2)C1)c1cc2ccccc2s1` (stereo unspecified), 99%.
Under `Cc1ccc(O)c(-c2cc(C(=O)Nc3ccc(S(=O)(=O)N4CCCC(C)C4)cc3)[nH]n2)c1` (stereo unspecified) stands 96%.
To `O=C(NCCN1CCC(NC(=O)c2ccc(-c3ccccn3)s2)CC1)c1cccc(C(F)(F)F)c1.O=C(O)C(F)(F)F` belongs 97%; to `O=C(/C=C/c1ccc(Cl)c(Cl)c1)N1CCC(CCN2CCC(c3c[nH]c4ccncc34)CC2)CC1`, 100%; to `O=C(/C=C/c1ccc(Cl)c(Cl)c1)NCCCCCN1CC[C@H](NC(=O)c2sc3ccccc3c2Cl)C1`, 97%.
For the compound `Cc1cnc(CN(Cc2ccc(-c3ccc(CNCCc4ccc(S(C)(=O)=O)cc4)cn3)cc2)C(=O)c2ccc([N+](=O)[O-])c(C)c2)cn1.O=C(O)C(F)(F)F`, the Inhibition was found to be 93%.
To `COc1cccc(NC(=O)Nc2ccc(Nc3nc(C)cc(N4CCCC4)n3)cc2)c1` belongs 100%.
For `O=C(NC1CCN(c2ccnc3cc(Cl)ccc23)C1)c1ccc(C(F)(F)F)cc1.O=C(O)C(F)(F)F` (stereo unspecified), the Inhibition turned out to be 100%.
To `CCCNCc1ccc(-c2ccc(CN(CCOC)C(=O)c3ccccc3)cc2)nc1.O=C(O)C(F)(F)F` belongs 94%.
For `COc1ccc(C(=O)Nc2nonc2-c2ccc(OC)c(OC)c2)cc1Cl`, the Inhibition is given as 97%.
To `O=C(NCCN1CCCCC1)c1cccc(Nc2nccc(Nc3ccc(Oc4ccccc4)cc3)n2)c1` belongs 99%.
